{"source": "PubChem BioAssay (EPA / NIEHS)", "note": "Calls of active or inactive are those of the source. The calls were made as follows: active = hit-call score of the fitted dose curve at least 0.9, where 1 is the maximum; inactive = score below 0.9.", "data": [{"read-out": "Vascular cell adhesion molecule 1 (VCAM1), VCAM1 (gene 7412)", "assay": "BSK_LPS_VCAM1: BioMAP Diversity Plus: LPS Assay for Vascular cell adhesion molecule 1 (VCAM1) Biomarker Activity (AID 2283086)", "conditions": "primary human HUVEC with PBMC; actives raise or lower the signal", "method": "BSK_LPS is a cell-based, multiplexed-readout assay that uses umbilical vein endothelium and peripheral blood mononuclear cells, a human vascular primary cell co-culture, with measurements taken at 24 hours after chemical dosing in a 96-well plate.BSK_LPS_VCAM1 is an assay component measured in the BSK_LPS assay. It measures VCAM-1 antibody related to regulation of gene expression using ELISA technology.Data from the assay component BSK_LPS_VCAM1 was analyzed into 1 assay endpoint. This assay endpoint, BSK_LPS_VCAM1, was analyzed with bidirectional fitting relative to DMSO as the negative control and baseline of activity. Using a type of binding reporter, gain or loss-of-signal activity can be used to understand changes in the signaling as they relate to the gene VCAM1. Furthermore, this assay endpoint can be referred to as a primary readout, because this assay has produced multiple assay endpoints where this one serves a signaling function. To generalize the intended target to other relatable targets, this assay endpoint is annotated to the cell adhesion molecules intended target family, where the subfamily is Immunoglobulin CAM.\nThe levels of cell surface (or secreted, indicated by the prefix \"s\") biomarker endpoints were measured by ELISA. Overt cytotoxicity to cells in confluent adherent cultures (all systems other than the BT system) was assessed by measuring total protein levels using sulforhodamine B (SRB) staining in parallel cultures at the time of biomarker measurements, indicated as SRB endpoints. For proliferation assays for adherent cell types, individual cell types are cultured at sub-confluence and relative cell numbers quantified by SRB staining at time points optimized for each system (48 h: 3C and CASM3C systems; 72 h: BT and HDF3CGF systems; 96 h: SAg system). SRB was performed by staining cells with 0.1% SRB after fixation with 10% TCA and reading wells at 560 nm.Viability and proliferation of PBMC (T cells) was quantified by Alamar Blue reduction for the SAg and BT systems. For PBMC viability (referred to as PBMC Cytotoxicity within the assay endpoint names), cells were plated (75,000/well in a 96-well plate) and then chemical samples added for 1 h before addition of activators, SEB and TSST-1 (20 ng/mL final concentration each). Cells were incubated for 90 h. Then, Alamar Blue (20 uL/well) (Invitrogen, Cat DAL1100) was added for 6 h, and the plates were read with a fluorescence microplate reader at 546/580 nm (excitation/emission). For PBMC proliferation, cells were plated and activated as above but incubated for only 16 h prior to addition of Alamar Blue. Plates were read after 6 h.", "values": [{"smiles": "CC(C)c1cccc(C(C)C)c1", "outcome": "inactive"}, {"smiles": "NCCOCCOCCN", "outcome": "inactive"}, {"smiles": "CC(=O)S[C@H](C(=O)N[C@H]1Cc2ccccc2[C@H]2CCC[C@@H](C(=O)O)N2C1=O)C(C)C", "outcome": "inactive"}, {"smiles": "CC(C)OC(=O)C(C)(C)Oc1ccc(C(=O)c2ccc(Cl)cc2)cc1", "AC50": "32.2 µM (active)"}, {"smiles": "O=[Si]=O", "outcome": "inactive"}, {"smiles": "CC(C)(O)c1ccc(CNC(=O)c2cccnc2Oc2ccc(F)cc2)cc1", "outcome": "inactive"}, {"smiles": "Cc1cn([C@H]2C=C[C@@H](CO)O2)c(=O)[nH]c1=O", "outcome": "inactive"}, {"smiles": "CN(C)C(=O)NC1(c2ccccc2)CCN(CCC[C@]2(c3ccc(Cl)c(Cl)c3)CCCN(C(=O)c3ccccc3)C2)CC1", "AC50": "6.96 µM (active)"}, {"smiles": "CCc1nc(N)nc(N)c1-c1ccc(Cl)cc1", "outcome": "inactive"}, {"smiles": "CC(=O)O", "outcome": "inactive"}, {"smiles": "COc1ccc(OC(F)(F)F)cc1CN[C@H]1CCCN[C@H]1c1ccccc1", "AC50": "14.6 µM (active)"}, {"smiles": "CCCCCCCCCCCCCCCCO", "outcome": "inactive"}, {"smiles": "CCC(C)N(C)C(=O)c1cc2ccccc2c(-c2ccccc2Cl)n1", "note": "(stereo not given)", "outcome": "inactive"}, {"smiles": "O=C1OC(c2ccc(O)cc2)(c2ccc(O)cc2)c2ccccc21", "AC50": "30.7 µM (active)"}, {"smiles": "C=CCc1ccc(OC)c(OC)c1", "outcome": "inactive"}, {"smiles": "O=NO", "outcome": "inactive"}, {"smiles": "O=C1NC(=O)C(c2ccccc2)(c2ccccc2)N1", "outcome": "inactive"}, {"smiles": "NC=O", "outcome": "inactive"}, {"smiles": "Nc1nc(Cl)nc2c1ncn2[C@H]1C[C@H](O)[C@@H](CO)O1", "outcome": "inactive"}, {"smiles": "CCCC(=O)O", "outcome": "inactive"}, {"smiles": "c1ccc2occc2c1", "outcome": "inactive"}, {"smiles": "CCc1cc(C2=C(C(=O)O)N(c3ccccc3C(F)(F)F)S(=O)(=O)c3ccccc32)cc2c1OCO2", "outcome": "inactive"}, {"smiles": "CC(=O)[C@@]1(O)CC[C@H]2[C@@H]3CCC4=CC(=O)CC[C@]4(C)[C@H]3CC[C@@]21C", "outcome": "inactive"}, {"smiles": "O=C(O)c1cccnc1", "outcome": "inactive"}, {"smiles": "CC1(C)C(=O)NC(=O)N1CO", "outcome": "inactive"}, {"smiles": "O=C(N[C@@H](c1ccccc1)[C@@H]1CCCCN1)c1cccc(C(F)(F)F)c1Cl", "AC50": "20 µM (active)"}, {"smiles": "CC(N)=O", "outcome": "inactive"}, {"smiles": "CC(C)NCC(O)c1ccc(O)c(O)c1", "note": "(stereo not given)", "outcome": "inactive"}, {"smiles": "CSc1ccc(Oc2ccc(S(N)(=O)=O)cc2CN(C)C)cc1C", "outcome": "inactive"}, {"smiles": "OCC(O)CO", "outcome": "inactive"}, {"smiles": "OCC(CO)n1cnc(-c2ccc(F)cc2)c1-c1ccnc(Oc2ccccc2)n1", "outcome": "inactive"}, {"smiles": "O=C(O)c1[nH]n(-c2ccc(S(=O)(=O)O)cc2)c(=O)c1N=Nc1ccc(S(=O)(=O)O)cc1", "outcome": "inactive"}, {"smiles": "C/C=C/C=C/C(=O)O", "outcome": "inactive"}, {"smiles": "CCCCc1nc2cccnc2n1Cc1ccc(-c2ccccc2-c2nnn[nH]2)cc1", "outcome": "inactive"}, {"smiles": "CC1=C(C)S(=O)(=O)CCS1(=O)=O", "AC50": "11.5 µM (active)"}, {"smiles": "CC(C)COC(=O)CCCCC(=O)OCC(C)C", "outcome": "inactive"}, {"smiles": "CC(=O)CC(c1ccccc1)c1c(O)c2ccccc2oc1=O", "note": "(stereo not given)", "outcome": "inactive"}, {"smiles": "CCOCCOCCO", "outcome": "inactive"}, {"smiles": "CN(C)CCCN(C)CCCN(C)C", "outcome": "inactive"}, {"smiles": "CS(=O)(=O)c1ccc([C@@H](C[C@H]2CCC(=O)C2)C(=O)Nc2cnccn2)cc1Cl", "outcome": "inactive"}]}]}
